# Results published in PubChem BioAssay.
# Activity calls are given as the source filed them.
# Key:
# [1] = system: Human papillomavirus type 1a protein E7 (residues 44-93); assay: small molecules binding HPV E7 44-93 – biochemical, small-molecule microarray, residues 44-93, 635 nm fluorescence, primary screen (AID 1108); details: fluorescence 635 nm, higher = more signal;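 note: E7 fragment applied at 1 µg/mL in TBST for 1 h at 4 C; score combines spot fluorescence with its signal to noise ratio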
# [2] = hepatitis C replication reporter changes, two-sided – Huh7 cells, luciferase reporter, HCV replication inhibitor project, primary screen (AID 1109); details: Huh7 HCV replicon luciferase reporter, 48 h; higher = more signal;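 note: huh7 hepatoma cells harbouring a luciferase neomycin HCV replicon reporter; luciferase luminescence as measure of HCV replicon replication; test concentration not given here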
# [3] = target: Left-right determination factor 2 (Homo sapiens) (UniProt O00292); assay: small molecules binding LEFTY2 protein – biochemical, small-molecule microarray, 635 nm fluorescence scan, primary screen (AID 1110); details: higher = more signal
# Sequence of Left-right determination factor 2 (Homo sapiens) (O00292 whole entry, looked up): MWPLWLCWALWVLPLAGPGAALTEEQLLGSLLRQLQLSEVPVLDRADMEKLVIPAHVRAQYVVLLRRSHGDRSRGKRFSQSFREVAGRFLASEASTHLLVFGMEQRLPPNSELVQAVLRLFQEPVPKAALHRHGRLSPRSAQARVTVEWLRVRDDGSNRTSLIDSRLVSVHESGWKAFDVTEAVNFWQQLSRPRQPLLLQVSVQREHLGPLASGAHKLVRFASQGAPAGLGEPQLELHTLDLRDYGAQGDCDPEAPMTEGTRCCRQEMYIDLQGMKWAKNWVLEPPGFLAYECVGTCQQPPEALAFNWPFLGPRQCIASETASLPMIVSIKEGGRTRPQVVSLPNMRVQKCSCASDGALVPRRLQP
# [4] = target: Calmodulin-1 (Homo sapiens) (UniProt P0DP23); assay: small molecules binding calmodulin-1 with EGTA – biochemical, small-molecule microarray, Cy5-labelled CALM1, profiling panel (AID 1111); details: Cy5-CALM1 binding fluorescence, higher = more signal;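 note: labelled calmodulin applied in Tris saline Tween buffer holding calcium plus EGTA and DTT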
# [5] = target: Calmodulin-1 (Homo sapiens) (UniProt P0DP23); assay: small molecules binding Ca-loaded calmodulin-1 – biochemical, small-molecule microarray, Cy5-labelled CALM1, plus calcium, artefact control for SMM control-protein annotation, profiling panel (AID 1112); details: Cy5-CALM1 binding fluorescence, higher = more signal;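 note: score merges spot fluorescence with signal to noise from triplicate slides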
# [6] = probe aWnt5a binding to arrayed compounds – biochemical, biotinylated probe, 635/667 nm fluorescence, primary screen (AID 1113); details: small-molecule microarray, higher = more signal;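 note: score merges 667 nm fluorescence intensity with signal-to-noise per printed feature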
# [7] = probe aShh binding to arrayed compounds – biochemical, biotinylated probe, 635/667 nm fluorescence, primary screen (AID 1114); details: small-molecule microarray, higher = more signal;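 note: probe is biotin-labelled aShh protein from a stem cell growth factor screen; measures binding of labelled protein to compounds printed on the slide; score merges feature fluorescence at 667 nm with signal-to-noise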
# [8] = probe aNog binding to arrayed compounds – biochemical, biotinylated probe, 635/667 nm fluorescence, primary screen (AID 1115); details: small-molecule microarray, higher = more signal;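 note: probe is biotinylated aNog protein used at 0.15 µg/mL for 1 h at 4 C; z-score combines 667 nm fluorescence of each spot with its signal to noise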
# [9] = target: Torsin-1A-interacting protein 1 (Homo sapiens) (UniProt Q5JTV8); assay: compound microarray binding of lysate hLAP1 – cell lysate, small-molecule microarray, COS7 lysate, 635/667 nm fluorescence, primary screen (AID 1116); details: 635 nm fluorescence, higher = more signal
# Sequence of Torsin-1A-interacting protein 1 (Homo sapiens) (Q5JTV8 whole entry, looked up): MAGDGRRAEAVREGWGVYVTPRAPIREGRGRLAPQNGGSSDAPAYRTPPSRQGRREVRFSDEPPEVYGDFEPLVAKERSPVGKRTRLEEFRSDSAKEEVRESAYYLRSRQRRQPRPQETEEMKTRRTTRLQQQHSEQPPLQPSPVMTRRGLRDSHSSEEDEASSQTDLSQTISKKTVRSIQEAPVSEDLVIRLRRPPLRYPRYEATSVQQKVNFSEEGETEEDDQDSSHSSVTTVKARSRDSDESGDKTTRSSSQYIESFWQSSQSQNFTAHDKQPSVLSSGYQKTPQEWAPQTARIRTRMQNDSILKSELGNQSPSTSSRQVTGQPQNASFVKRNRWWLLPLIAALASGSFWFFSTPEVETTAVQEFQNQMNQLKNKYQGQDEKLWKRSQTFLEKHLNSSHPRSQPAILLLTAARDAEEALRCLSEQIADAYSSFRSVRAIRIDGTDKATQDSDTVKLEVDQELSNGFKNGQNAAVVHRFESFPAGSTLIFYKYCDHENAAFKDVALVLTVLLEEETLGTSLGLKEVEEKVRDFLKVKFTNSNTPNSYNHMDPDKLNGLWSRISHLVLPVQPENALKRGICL
# [10] = target: Alpha-bungarotoxin (Bungarus multicinctus) (UniProt P60615); assay: compounds binding labelled alpha-BTX control protein – biochemical, small-molecule microarray, Alexa647 label, 635/667 nm fluorescence, artefact control for SMM control protein annotation, profiling panel (AID 1117); details: alpha-BTX-A647 binding fluorescence, higher = more signal
# Sequence of Alpha-bungarotoxin (Bungarus multicinctus) (P60615 whole entry, looked up): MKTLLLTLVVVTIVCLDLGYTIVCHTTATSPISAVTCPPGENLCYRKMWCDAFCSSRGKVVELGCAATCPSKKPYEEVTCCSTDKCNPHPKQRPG
# Albumin (Bos taurus) = Albumin (Bos taurus) (UniProt P02769); assay: compounds binding labelled BSA control protein – biochemical, small-molecule microarray, Alexa647 label, 635/667 nm fluorescence, artefact control for SMM control protein annotation, profiling panel (AID 1118); details: BSA-A647 binding, fluorescence 635 nm, higher = more signal;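 note: score merges 667 nm emission intensity and signal-to-noise per printed compound spot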
# Sequence of Albumin (Bos taurus) (P02769 whole entry, looked up): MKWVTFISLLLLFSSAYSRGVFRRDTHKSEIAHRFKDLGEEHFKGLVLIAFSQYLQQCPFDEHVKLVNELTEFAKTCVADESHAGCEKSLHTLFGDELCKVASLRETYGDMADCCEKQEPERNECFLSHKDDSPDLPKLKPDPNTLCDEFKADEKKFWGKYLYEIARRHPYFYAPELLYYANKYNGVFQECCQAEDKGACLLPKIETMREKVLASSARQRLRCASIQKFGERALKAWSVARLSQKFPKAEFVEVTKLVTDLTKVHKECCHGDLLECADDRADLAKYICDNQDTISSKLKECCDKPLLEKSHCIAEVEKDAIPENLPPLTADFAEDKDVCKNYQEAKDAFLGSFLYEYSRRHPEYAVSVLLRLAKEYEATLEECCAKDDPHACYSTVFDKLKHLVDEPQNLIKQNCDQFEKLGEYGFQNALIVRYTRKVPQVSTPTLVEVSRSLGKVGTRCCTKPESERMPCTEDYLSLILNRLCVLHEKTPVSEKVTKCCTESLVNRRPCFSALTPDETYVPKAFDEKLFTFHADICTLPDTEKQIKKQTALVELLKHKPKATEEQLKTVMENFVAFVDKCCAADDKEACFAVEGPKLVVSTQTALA
# [11] = probe aXIP binding to arrayed compounds – biochemical, NeuroSMM set, 635/667 nm fluorescence, primary screen (AID 1119); details: small-molecule microarray, higher = more signal, called active from +8 up or from −8 down;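 note: probe is the protein aXip251-270 applied at 1 µg/mL to compound-printed slides; binding of probe to printed compounds measured as 667 nm fluorescence plus signal to noise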
# [12] = probe aNOTCH3 binding on compound microarray – biochemical, small-molecule microarray, 635/667 nm fluorescence, primary screen (AID 1120); details: higher = more signal;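 note: probe is a biotin-tagged antibody raised against NOTCH3 rather than NOTCH3 protein; score merges spot fluorescence near 667 nm with spot signal to noise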
# [13] = probe aNOTCH2 binding on compound microarray – biochemical, small-molecule microarray, 635/667 nm fluorescence, primary screen (AID 1121); details: higher = more signal;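 note: score merges feature fluorescence read at 667 nm with its signal to noise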
# [14] = target: Carbonic anhydrase 2 (Homo sapiens) (UniProt P00918); assay: compounds binding carbonic anhydrase 2 – biochemical, small-molecule microarray, Alexa647-labelled CAII, profiling panel (AID 1122); details: CAII-A647 binding fluorescence, higher = more signal
# [15] = COS7 lysate on small-molecule microarray, probe aHis, 635 nm (AID 1123); details: COS7 cell lysate, fluorescence, higher = more signal;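 note: z-score combines 667nm fluorescence intensity with signal-to-noise per printed compound spot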
# [16] = probe aLAP1 signal on lysate-treated microarray – cell lysate, small-molecule microarray, COS7 lysate, primary screen (AID 1124); details: probe aLAP1, fluorescence, higher = more signal;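 note: lysate comes from COS7 cells expressing LAP1 and is applied at 0.3 µg/mL; score merges spot fluorescence near 667 nm with signal-to-noise over triplicate slides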
# Sam68 (KHDRBS1) = assay: compounds binding KHDRBS1 protein – biochemical, small-molecule microarray, 635 nm fluorescence, primary screen (AID 1125); details: higher = more signal;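 note: score merges 667 nm channel intensity with signal to noise over triplicate slides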
# [17] = system: Chordin-like protein 2 (CHRDL2); assay: compounds binding chordin-like 2 – biochemical, small-molecule microarray, 635 nm fluorescence, primary screen (AID 1126); details: fluorescence 635 nm, higher = more signal;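 note: printed compound slides probed with Chrdl2 protein at 4 µg/mL for 1 h at 4 C; score merges 667 nm emission intensity with signal to noise over three replicate slides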
# [18] = target: Concanavalin-A (Canavalia ensiformis) (UniProt P02866); assay: compounds binding concanavalin A lectin – biochemical, small-molecule microarray, Alexa647 label, 635 nm, artefact control for SMM control protein annotation, primary screen (AID 1127); details: ConA-A647 binding fluorescence, higher = more signal;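 note: z combines 667 nm emission intensity with signal-to-noise across three replicate slides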
# Sequence of Concanavalin-A (Canavalia ensiformis) (P02866 whole entry, looked up): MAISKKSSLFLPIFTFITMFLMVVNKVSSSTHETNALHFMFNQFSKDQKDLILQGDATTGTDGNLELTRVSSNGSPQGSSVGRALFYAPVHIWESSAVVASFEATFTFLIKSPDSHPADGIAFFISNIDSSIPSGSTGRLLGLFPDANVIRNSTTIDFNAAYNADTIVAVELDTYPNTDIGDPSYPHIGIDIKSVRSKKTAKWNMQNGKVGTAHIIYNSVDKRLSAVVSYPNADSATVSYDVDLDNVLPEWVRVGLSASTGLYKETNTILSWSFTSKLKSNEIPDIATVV
SMILES,composite z-score [1],z-score [2],composite z-score [3],composite z-score [4],composite z-score [5],composite z-score [6],composite z-score [7],composite z-score [8],composite z-score [9],composite z-score [10],composite z-score (Albumin (Bos taurus)),composite Z-score [11],composite z-score [12],composite z-score [13],composite z-score [14],composite z-score [15],composite z-score [16],composite z-score (Sam68 (KHDRBS1)),composite z-score [17],composite z-score [18]
COc1ccc([Si](C)(C)[C@@H]2[C@@H](CCO)O[C@]3(C(=O)N(Cc4ccc(NC(C)=O)cc4)c4ccccc43)[C@H]2C)cc1,1.43,-5.21,0.621,1.07,0.521,0.0136,0.441,0.715,0.802,1.21,0.78,0.19 (inactive),0.217,0.0884,0.574,1.08,0.222,1.15,0.465,1.1
C[C@@H](c1ccccc1)N1C(=O)[C@H]2[C@H]3[C@H](O)[C@H](O)CC(=NNC(=O)OCc4ccccc4)[C@H]3CC[C@H]2C1=O,-0.269,-2.23,0.495,0.12,-0.726,-0.0735,0.0815,-0.0567,0.464,0.284,0.3,0.281 (inactive),-0.046,-0.0978,-0.112,0.947,0.221,-0.495,0.13,0.0811
CCCCCN1CC=CC23O[C@@H]4C=CCOC(=O)[C@@H]4[C@H]2C(=O)N(C(CO)C(C)C)[C@@H]3C1=O (stereo not given in full),-0.516,0.245,-0.518,-0.385,-1.07,-0.176,-0.276,-0.254,-0.0843,-0.257,0.13,0.252 (inactive),-0.0328,-0.13,0.286,-0.59,1.06,-0.827,-0.326,0.203
Cc1cc2c(c(=O)o1)[C@H](O)[C@H]1O[C@H]1C2=O,-1.5,-2.16,0.761,-0.766,-1.38,-0.208,0.0048,-0.359,0.17,0.0658,-1.02,-0.18 (inactive),0.255,-0.0076,0.0024,-0.682,-0.106,-0.333,0.26,-0.0383
CC(=O)OC[C@H]1O[C@H](C#CCCCc2ccccc2)C=C[C@@H]1OC(C)=O,0.108,-2.99,0.615,-0.826,-0.794,-0.118,-0.0474,-0.493,0.298,0.155,0.495,0.0117 (inactive),-0.0647,-0.0772,-0.155,0.622,0.46,0.459,0.192,-0.077
COC(=O)[C@@H]1CC[C@H](C)[C@@H](c2ccc(C)cc2)N1C(=O)c1ccc(C=NOC[C@@H](O)COCc2ccco2)cc1,-1.6,-2.42,0.283,-1.22,-1.22,-0.21,-0.2,-0.788,-1.63,-1.25,-0.188,-0.93 (inactive),-0.0077,-0.195,-0.746,-1.31,0.171,-1.9,-0.177,-3.62
CN1C(=O)[C@@]2(CCC(=O)OC(C)(C)C)N=C(c3ccc(OCCCO)cc3)O[C@H]2c2ccccc21,1.29,-2.9,-0.057,0.878,-0.304,-0.096,0.137,-0.539,0.558,0.721,0.498,-0.428 (inactive),-0.0694,-0.165,0.337,2.38,0.176,1.27,0.0811,1.09
O=C1[C@H]2[C@H]3[C@H](O)[C@H](O)CC(=NOC[C@@H](O)COCc4ccco4)[C@@H]3CC[C@H]2C(=O)N1c1ccc(F)cc1F,0.427,0.199,0.74,-0.616,-1.01,-0.0792,-0.13,-0.236,0.515,-0.255,-0.126,-0.397 (inactive),-0.205,-0.14,-0.438,-1.08,0.0425,0.235,1.38,-0.359
CO[C@@H]1COC(=O)CC=C[C@@H](C)[C@H](OC)COC(=O)[C@H](COCc2ccccc2)NC(=O)CC=C[C@H]1C,-2.18,-1.36,0.62,-1.07,-2.36,-0.232,-0.302,-0.625,0.0597,-0.486,-1.39,0.0898 (inactive),-0.0584,-0.197,-0.654,-0.925,-0.23,-0.978,1.22,-3.99
c1ccc(C2NCCc3c2[nH]c2ccccc32)cc1 (stereo not given),-0.571,-3.13,0.106,-0.387,-0.951,-0.124,-0.147,0.183,0.446,0.128,0.0809,-0.0389 (inactive),0.0876,-0.053,0.743,-0.0295,-0.0502,-0.409,0.195,-0.082
O=C1C2C=CC(C(O)c3ccc([N+](=O)[O-])cc3)N(Nc3ccc([N+](=O)[O-])cc3)C2C(=O)N1c1ccccc1 (stereo not given),1.47,-0.74,0.179,2.01,0.757,0.152,0.0796,0.0473,1.3,2.8,0.921,0.373 (inactive),0.351,0.0518,0.661,2.71,0.789,1.29,-0.256,1.19
